Screening results (PubChem BioAssay)
The sample as a whole holds a higher share of hits than the screen did.
ERG-DNA inh – inhibitors of human ERG Ets domain-DNA interaction | P11308 | fluorescence polarization, His-ERG Ets domain / labelled DNA | Potency, µM (titrated, usually from 76.9 µM), actives largely listed as inhibitors | actives 0.028% (n = 370,000) | AID 624246; active = well fitted inhibition curve with a large enough effect in the polarisation, with a control signal flat; inconclusive = small, poorly fitted or top-dose-only effect, or effect the other way, or a change in a side signal; inactive = no such curve, though single readings can be large or run the other way; the % refers to the polarisation;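 note: polarization taken with two DNA probes labelled with fluorescein and Texas red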
Target sequence (P11308 whole entry, looked up, the tested form may be a part): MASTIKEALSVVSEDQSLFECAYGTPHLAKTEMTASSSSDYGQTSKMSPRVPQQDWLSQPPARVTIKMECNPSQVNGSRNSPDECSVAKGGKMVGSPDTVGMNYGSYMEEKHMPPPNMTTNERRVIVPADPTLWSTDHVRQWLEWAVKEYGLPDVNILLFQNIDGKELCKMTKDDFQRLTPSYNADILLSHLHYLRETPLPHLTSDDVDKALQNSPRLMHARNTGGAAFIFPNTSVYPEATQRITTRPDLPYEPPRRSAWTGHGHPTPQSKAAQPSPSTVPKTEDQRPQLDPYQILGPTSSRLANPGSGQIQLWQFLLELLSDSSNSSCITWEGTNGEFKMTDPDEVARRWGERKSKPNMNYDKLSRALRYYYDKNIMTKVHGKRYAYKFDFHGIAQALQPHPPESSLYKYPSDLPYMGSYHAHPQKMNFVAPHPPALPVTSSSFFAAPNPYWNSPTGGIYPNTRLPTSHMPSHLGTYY
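His-tagged ERG Ets domain (1 uM in the protein solution; 300mM KCl, 50mM Tris-HCl, 1mM EDTA, 1mM DTT, pH 7.5) received compound, then a probe mix of 5 nM fluorescein-DNA and 100nM Texas-615-DNA. Fluorescence polarization was read for both dyes.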
Integrin act MD – integrin-mediated muscular dystrophy alleviation activation; alpha7betagal myoblasts, beta-gal FDG fluorescence, 48 h; Potency, µM (highest dose often 38.3 µM), most hits filed as activators; actives 0.064% (n = 350,000); note: nearly all actives have a fitted effect of over 60% in size
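Alpha7betagal+/- myoblasts (passage 13) were plated 16-24 hr, then exposed to compounds (1:260 dilution of DMSO stock) for 48 hours at 37C. After MPER lysis, β-galactosidase reporter activity was read as FDG fluorescence (ex 480/em 540) after 30 minutes.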
RORgamma inh – ROR gamma (mouse) transcription inhibition. P51450. Drosophila S2 Gal4-RORgamma UAS-luciferase reporter, 20 h. Potency, µM (highest dose often 53.6 µM), usual class: inhibitors. actives 5.4% (n = 310,000); note: nearly all actives have a fitted effect of over 60% in size
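Read-out: Photinus luciferase luminescence; inhibitors lower reporter signal. Insect Schneider cells with Gal4-ROR gamma fusion under metallothionein promoter, UAS reporter; 700 uM final copper sulfate induction, 20 hr, ambient temperature.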
Gal4-VP16 FLuc – counter-screen for ROR gamma inhibitors: Gal4-VP16 reporter. Drosophila S2 Gal4-VP16 UAS-luciferase, luminescence, 20 h. Potency, µM (series often up to 53.6 µM), usual class: inhibitors. actives 3.5% (n = 310,000). AID 2546;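 note: Gal4-VP16 expression switched on by copper sulfate through the metallothionein promoter; nearly all actives have a fitted effect of over 50% in size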
Giardia kill – Giardia lamblia killing; activity change, % at 7.66 µM, hits read low; AID 540267; Giardia lamblia trophozoite viability; actives 0.15% (n = 340,000); in the data active = activity change below about -80%; inconclusive = between about -30% and that limit;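 note: parasites exposed to compound for two days anaerobically before the ATP read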
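Giardia trophozoites, 100 cells per well, were exposed to compounds for 48 hrs at 37 deg C under anaerobic conditions; viability was then read as ATP content by bioluminescence after 15-30 min at room temperature.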
Numbers stand for hits; . = inactive; ? = inconclusive; / = not tested or not shown; [ ] = another dose, or the depositor's remark. Unless noted, calls come from the whole dose curve; as a rule, active = well fitted curve in the direction sought with a large enough effect; inconclusive = small, poorly fitted or top-dose-only effect, or another doubt; inactive = no such curve, though single readings can be large; an effect the other way counts as inactive or inconclusive.

SMILES | ERG-DNA inh | Integrin act MD | RORgamma inh | Gal4-VP16 FLuc | Giardia kill
CCN(CC)C(=S)SCC(=O)Nc1nc(=O)c2ccccc2s1 | . | . | ? | 11.2µM | .
Cc1ccc(NC2=C(Cl)C(=O)OC2OC(=O)c2ccco2)cc1 (centres undefined) | / | . | 11.2µM | . | .
CC(=O)C1=C(O)C(=O)N(Cc2cccnc2)C1c1ccc(C(C)C)cc1 (centres undefined) | . | . | . | ? | .
CCn1cc(NC(=O)CCl)c(C)n1 | / | / | . | . | /
CC(c1ccncn1)N(C)Cc1nc(-c2ccc(C(F)(F)F)cc2)no1 (centres undefined) | . | ? | 3.16µM | 7.08µM | .
CC(C)(C)c1nnc(N/N=C/c2ccc(Br)cc2)n(N)c1=O | . | . | 2.8µM | 2.8µM | .
N/C(=N\c1nc2ccccc2o1)NC(=O)c1ccccc1 | . | . | 7.1µM | . | .
CCN(C(=O)c1ccc(NC(C)=O)cc1)c1ccccc1C | . | . | . | . | .
Cn1ncc2c(NNC(=O)c3ccccc3Cl)ncnc21 | . | . | 1µM | ? | .
Cc1cccc(Cn2cnc3ccccc32)c1 | . | . | ? | . | .
Cc1nc([N+](=O)[O-])c(Sc2nc3ccc([N+](=O)[O-])cc3[nH]2)n1Cc1ccccc1 | . | . | 16µM | ? | .
COc1cc(NC(=O)N2CCC3(CC2)Nc2ccccc2-n2cccc23)cc(OC)c1OC | . | / | / | / | /
Cc1ccccc1NC(=S)NNC(=O)c1cccnc1 | . | . | 6.3µM | 16µM | .
Cc1c(NC(=O)c2ccc([N+](=O)[O-])o2)cccc1-c1nc2ncccc2o1 | . | . | ? | ? | -92
CSc1nnc(NC(=O)c2ccc3c(c2)OCO3)s1 | . | . | 2.5µM | 4.5µM | ?
O=C(NCCc1ccc(F)cc1)C(=O)NCC(c1ccc2c(c1)OCO2)N1CCOCC1 (centres undefined) | . | / | / | / | /
Cc1ccc(Cl)cc1N1CCN(C(=O)c2ccc3c(c2)N(Cc2ccccc2F)C(=O)c2ccccc2S3=O)CC1 (centres undefined) | . | / | / | / | /
O=C(NC(=S)Nc1ccc(N2CCCC2)cc1)c1ccccc1[N+](=O)[O-] | . | . | 4µM | 5µM | .
CC(Sc1nnc(-c2ccccc2)c(-c2ccccc2)n1)C(=O)N1CCc2ccccc21 (centres undefined) | . | . | 2.24µM | 11.2µM | .
CCOC(=O)c1ccc(S(=O)(=O)Nc2nc3cc(S(=O)(=O)NC4=NCCCCC4)ccc3s2)cc1 | . | . | 14µM | ? | .
c1ccc2c(-c3nnc4n3CCCCC4)cc(-c3ccncc3)nc2c1 | . | . | . | . | ?
CC1CCCCC1NC(=O)NC(=O)CCl (centres undefined) | . | . | 5µM | 6.3µM | .
CCOc1ccc(OCC)c(NS(=O)(=O)c2ccc3c(c2)n(C)c(=O)c(=O)n3C)c1 | . | .[7.66 µM] | 0.316µM | / | .
COc1ccc2c(Cl)c(C(=O)N/N=C/c3c(C)[nH]c4ccccc34)sc2c1 | . | . | . | . | .
COc1ccc(/C=C2\SC(=S)N(CCC(=O)NCCCN3CCOCC3)C2=O)cc1 | . | . | . | . | .
SMILES | ERG-DNA inh | Integrin act MD | RORgamma inh | Gal4-VP16 FLuc | Giardia kill
COc1ccc(C(=O)/C=C/C(=O)N(CC(=O)NC2CCCCC2)Cc2ccccc2)c(O)c1 | . | . | . | . | .
C/C=C\C1=CCCC1Nc1ncnc2ccc(-c3c(C)noc3C)cc12 (centres undefined) | / | / | 11µM | ? | /
O=c1[nH]nc(Sc2ncnc3sccc23)n1CCc1ccccc1 | . | . | 16µM | ? | .
CC1CCCCC12NC(=O)N(CC(=O)N1CCc3ccccc3C1)C2=O (centres undefined) | . | . | / | / | .
Cc1c(Cl)c(-c2n[nH]c(=S)n2Cc2ccco2)nn1C | . | . | 11µM | . | .
Cc1ccc(Cc2c(C)nc3c(-c4ccccc4)c(C)[nH]n3c2=O)cc1 | . | / | / | / | /
O=C(Nc1ccccc1-c1ccccc1)C(c1ccccc1)c1ccccc1 | . | . | . | . | .
O=c1c2sc3ccccc3c2[nH]c(=S)n1CCN1CCOCC1 | . | . | . | .[10 µM] | .
Cc1ccc2nc(NC(=O)C3CC3C)sc2c1 (centres undefined) | . | . | 7.08µM | . | .
CCOC(=O)C1=C(CN2CCCCC2)NC(=O)NC1c1ccc(C)cc1 (centres undefined) | . | / | / | / | /
Cn1c(=NC(=O)c2ccccc2[N+](=O)[O-])sc2cccc(F)c21 | . | ? | . | . | .
